Experimental data as given in PubChem BioAssay (NCATS).
Results filed as inconclusive are left out. Active and inactive are the calls of the source. Calls come from the whole dose curve; as a rule, active = well fitted curve in the direction sought with a large enough effect; inconclusive = small, poorly fitted or top-dose-only effect, or another doubt; inactive = no such curve, though single readings can be large; an effect the other way counts as inactive or inconclusive. Where a SMILES comes first, the peptide text is derived from it. The star is where a group is joined. Hexanoyl = CCCCCC(=O)*

Experiments:
[1] = molecular target: Glutathione peroxidase 1 (Homo sapiens) (UniProt P07203); assay: Primary qHTS Assay for Inhibitors of Recombinant Selenoprotein Glutathione Peroxidase 1 (GPX1) (AID 1845191); conditions: recombinant GPX1, GR-coupled NADPH fluorescence, 15 min; series mostly up to 27.7 µM; note: nearly all actives have a fitted effect of over 65% in size; for activity, negative = inhibition: % is set by controls: 0 for no effect and ±100 for the full control effect
Glutathione peroxidase 1 (Homo sapiens), sequence (P07203 whole entry, looked up): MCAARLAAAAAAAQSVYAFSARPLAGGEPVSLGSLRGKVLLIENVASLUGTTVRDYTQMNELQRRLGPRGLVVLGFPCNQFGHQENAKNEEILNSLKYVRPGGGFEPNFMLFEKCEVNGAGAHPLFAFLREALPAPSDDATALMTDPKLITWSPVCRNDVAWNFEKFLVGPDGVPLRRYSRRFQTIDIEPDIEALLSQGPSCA
In short: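 GPX1 10 nM, GR 100 nM, GSH 1 mM, NADPH 0.5 mM, CHP 0.5 mM (final). 30-min cpd preincubation, RT. Ex340/Em450 read t=0, t=15 min.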

[2] = molecular target: Phospholipid hydroperoxide glutathione peroxidase GPX4 (Homo sapiens) (UniProt P36969); assay: Primary qHTS Assay for Inhibitors of Recombinant Selenoprotein Glutathione Peroxidase 4 (GPX4) (AID 1845192); conditions: recombinant GPX4, GR-coupled NADPH fluorescence, 15 min; series mostly up to 27.8 µM; note: nearly all actives have a fitted effect of over 65% in size; for activity change, negative = inhibition: % is set by controls: 0 for no effect and ±100 for the full control effect
Phospholipid hydroperoxide glutathione peroxidase GPX4 (Homo sapiens), sequence (P36969 whole entry, looked up): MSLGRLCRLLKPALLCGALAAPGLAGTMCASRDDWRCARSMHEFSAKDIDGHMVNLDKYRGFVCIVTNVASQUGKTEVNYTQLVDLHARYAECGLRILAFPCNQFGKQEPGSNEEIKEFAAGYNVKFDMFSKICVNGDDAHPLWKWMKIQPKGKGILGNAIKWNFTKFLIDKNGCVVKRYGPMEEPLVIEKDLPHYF
In short: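 qHTS, GR-coupled: GPX4 200 nM + cpd 30 min RT → GSH 1 mM, NADPH 0.5 mM, GR 100 nM → CHP 0.5 mM start; fluor 340/450 at t0 and t15 min; no-enzyme wells as control.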

[3] = system: Nanoluciferase (engineered Oplophorus gracilirostris luciferase); assay: Primary Nanoluciferase (NLuc) qHTS assay for identification of artifact compounds. (AID 1845222); conditions: NLuc-conditioned medium, Nano-Glo luminescence, 5 min; series mostly up to 54.1 µM
In short: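 Luminescence read-out of secreted NLuc in S16 cell conditioned medium (1:55); compounds tested with 15 min RT preincubation, then Nano-Glo substrate 1:100, 5 min. % inhibition vs no-enzyme and DMSO controls, 4-parameter Hill fit.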

[4] = Primary redox qHTS assay for identification of artifact compounds. (AID 1845223); conditions: Amplex Red/HRP redox cycling with DTT, fluorescence; series mostly up to 53.8 µM;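 note: 0% = DMSO and 100% = reference compound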
In short: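 Redox-cycling detection via DTT (250 uM final) oxidation coupled to Amplex Red (25 uM)/HRP (250 mU/mL) in HBSS. 15 min preincubation plus 30 min after DTT, room temperature. Ex/Em 525/598 nm; 4-parameter Hill fit against DMSO and 10 uM DA3003.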

[5] = Primary fluorescence-based thiol-reactive (MSTI) qHTS assay for identification of artifact compounds. (AID 1845221); conditions: MSTI thiol-reactivity probe, 1 h; series mostly up to 53.8 µM; note: nearly all actives have a fitted effect of over 65% in size; note: potency is the fitted concentration of half-maximal effect;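 for activity change, negative = thiol reactive: thiol-reactive compounds lower the probe fluorescence signal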
In short: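 First, 4 uM MSTI in 2% DMSO/PBS pH 7.4 was dispensed; next, compounds were added; then plates sat 1 h at room temperature without light. Finally, emission at 598 nm was recorded.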

[6] = molecular target: Luciferin 4-monooxygenase (Photinus pyralis) (UniProt P08659); assay: Primary firefly luciferase (FLuc) qHTS assay for identification of artifact compounds. (AID 1845220); conditions: purified firefly luciferase, luminescence, 5 min; series mostly up to 54.1 µM; note: nearly all actives have a fitted effect of over 60% in size; note: potency is the fitted concentration of half-maximal effect;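 for activity change, negative = inhibition: plate controls were DMSO vehicle for no effect and no enzyme for full effect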
In short: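 qHTS, 15 min compound preincubation with substrate (10 uM luciferin, 10 uM ATP) at RT, then 10 nM FLuc; 5 min; luminescence; % inhibition vs no-enzyme/DMSO controls, 4-parameter Hill fit.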

C=C[C@H]1[C@H](O[C@@H]2O[C@H](CO)[C@@H](O)[C@H](OC(=O)/C=C/c3ccc(O)c(OC)c3)[C@H]2O)OC=C2C(=O)OCC[C@]21O
inactive: Potency [1] | Potency [2] | Potency [3] | Potency [4]

Nc1ncnc2c1C(=O)N(c1ccc(C3CCC(CC(=O)O)CC3)cc1)CCO2 (configuration not stated)
inactive: Potency [1] | Potency [2] | Potency [5] | Potency [3] | Potency [4]

COc1cc(/C=C/C(=O)O[C@H]2C[C@@H]3C(C(=O)O)=CO[C@@H](O[C@@H]4O[C@H](CO)[C@@H](O)[C@H](O)[C@H]4O)[C@@H]3[C@H]2C)ccc1O
inactive: Potency [1] | Potency [2] | Potency [3] | Potency [4]

COC(=O)c1cc(OC)cc(OC)c1C(=O)c1c(OC)cc2c(c1O)C1CCC(O)C(C)(O2)O1 (configuration not stated)
inactive: Potency [1] | Potency [2] | Potency [3]

CC(C)=C1CC2C(CCC2(C)O)C(C)(O)CC1=O (configuration not stated)
inactive: Potency [1] | Potency [2] | Potency [3] | Potency [4]
active: Potency [5] 23800 nM

CC(C)=CCC/C(C)=C/CO[C@@H]1O[C@H](CO[C@@H]2O[C@@H](CO)[C@H](O)[C@H]2O)[C@@H](O)[C@H](O)[C@H]1O
inactive: Potency [1] | Potency [2] | Potency [3]

CCOC(=O)CSc1nc2c(sc3ccccc32)c(=O)n1CCCN1CCCC1
inactive: Potency [1] | Potency [6] | Potency [5] | Potency [3]

C=C(C)C(O)COc1ccc(CC(=O)O)cc1 (configuration not stated)
inactive: Potency [1] | Potency [2] | Potency [3] | Potency [4]

COc1ccc2c(c1)C=C1Cn3c-2c(C2CCCCC2)c2ccc(cc23)C(=O)NS(=O)(=O)N(C)CCOCCN(C)C1=O
inactive: Potency [1] | Potency [6] | Potency [5] | Potency [3]

CCOc1ccc(-c2cc(NC(=O)c3c(F)cccc3F)c(C(=O)O)s2)cc1
inactive: Potency [1] | Potency [2] | Potency [5] | Potency [4]

O=C(OC(C(F)(F)F)C(F)(F)F)N1CCN(Cc2cccc(Oc3ccccc3)c2)CC1
inactive: Potency [1] | Potency [2] | Potency [5] | Potency [4]

CC(C)c1ccc2c(c1)CCC1[C@](C)(C(=O)O)CCC[C@]21C (some centres not stated)
inactive: Potency [1] | Potency [2] | Potency [5] | Potency [3] | Potency [4]

On1ncc(C2CCNCC2)c1-c1cccc(-c2ccccc2)c1
inactive: Potency [1] | Potency [6] | Potency [5] | Potency [3] | Potency [4]

COc1ccc(C2(O)c3ccccc3NC(=O)C2OC)cc1 (configuration not stated)
inactive: Potency [1] | Potency [6] | Potency [5] | Potency [3] | Potency [4]

CC(C)(Oc1ccc(-c2nc3cc(Cl)ccc3s2)cc1)C(=O)O
active: Potency [6] 2390 nM
inactive: Potency [1] | Potency [5] | Potency [4]

O=C(/C=C/c1ccc(O)c(O)c1)O[C@H]1[C@H](OC2CCCCC2O)O[C@H](CO)[C@@H](O)[C@@H]1O (some centres not stated)
inactive: Potency [1] | Potency [6] | Potency [3] | Potency [4]
active: Potency [5] 2070 nM

CC(O)C(O)/C=C/C=C/C(=O)O[C@@H]1C=C(C(=O)O)[C@](O)(CO)[C@@]2(C)CCCC(C)(C)[C@H]12 (some centres not stated)
inactive: Potency [1] | Potency [6] | Potency [5] | Potency [3] | Potency [4]

C[C@@H]1O[C@@H](O[C@@H]2[C@@H](O)[C@H](O[C@@H]3[C@@H](O)[C@@H](O)[C@H](O[C@H]4[C@H](OC(=O)[C@]56CCC(C)(C)C[C@H]5C5=CCC7[C@@]8(C)C[C@H](O)[C@H](O[C@@H]9O[C@H](C(=O)O)[C@@H](O)[C@H](O)[C@H]9O)[C@@](C)(CO)C8[C@H](O)C[C@@]7(C)[C@]5(C)C[C@H]6O)O[C@@H](CO)[C@@H]4O)O[C@H]3C)OC[C@H]2O)[C@H](O)[C@H](O)[C@H]1O (some centres not stated)
inactive: Potency [1] | activity change, negative = inhibition [6] 2.08% [at 11.6 µM] | activity change, negative = thiol reactive [5] 382% [at 11.5 µM] | activity, negative = inhibition [3] 4.49% [at 11.6 µM] | redox activity (% of DA3003) [4] 16.5% [at 11.5 µM]

C=C1[C@H](OC(C)=O)[C@H]2[C@@H](OC(C)=O)C(C)C[C@]2(OC(C)=O)C(=O)[C@H](C)/C=C/C(C)(C)C(=O)[C@H](OC(=O)C(C)C)[C@H]1OC(C)=O (some centres not stated)
inactive: Potency [1] | Potency [6] | Potency [5] | Potency [3] | Potency [4]

CC(=O)O[C@@H]1[C@H](O[C@@H]2O[C@H](CO)[C@@H](O)[C@H](O)[C@H]2O)[C@@H](O[C@@H]2O[C@@H](C)[C@H](O)[C@@H](O[C@@H]3O[C@H](CO)[C@@H](O)[C@H](O)[C@H]3O)[C@H]2O)[C@H](OC(=O)[C@]23CCC(C)(C)C[C@H]2C2=CCC4[C@@]5(C)C[C@H](O)[C@H](O[C@@H]6O[C@H](C(=O)O)[C@@H](O)[C@H](O)[C@H]6O)[C@@](C)(C(=O)O)C5CC[C@@]4(C)[C@]2(C)CC3)O[C@@H]1C (some centres not stated)
inactive: Potency [1] | outcome [6] inactive [at 11.6 µM] | activity change, negative = thiol reactive [5] 244% [at 11.5 µM] | activity, negative = inhibition [3] 4.94% [at 11.6 µM] | redox activity (% of DA3003) [4] -2.45% [at 11.5 µM]

COc1cc(O)cc(O[C@@H]2O[C@H](CO)[C@@H](O[C@@H]3OC[C@](O)(CO)[C@H]3O)[C@H](O)[C@H]2O)c1OC
inactive: Potency [1] | Potency [6] | Potency [3] | Potency [4]

CC(=O)OC[C@]12[C@@H](OC(=O)c3ccoc3)C[C@@H]3[C@@H](OC(C)=O)[C@]1(OC3(C)C)[C@@](C)(O)C[C@H](OC(=O)c1ccoc1)[C@@H]2OC(=O)c1ccoc1
inactive: Potency [1] | Potency [6] | Potency [5] | Potency [3] | Potency [4]

CCCCCC(=O)N1CCC[C@H]1C(=O)N[C@@H](Cc1ccc(O)cc1)C(=O)OC (Hexanoyl-Pro-Tyr-OMe)
inactive: Potency [1] | Potency [6] | Potency [5] | Potency [3] | Potency [4]
